Compound in the test: Cc1cc(ccc1-c1ccccc1)C(=O)N1CCCN(CC1)C(=O)CCl [compound 10]
Description: probe-labelled cysteine peptide fold change vs DMSO (competition) (log2 fold change); higher = less target engagement (more negative = stronger competition). As to conditions: THP-1, incubation time: 4 h.

Of roughly 21,000 targets only a part is listed; those with the largest changes were picked by preference.
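Also: competitive profiling in live THP-1 cells: cysteine peptides tagged with an iodoacetamide desthiobiotin (IA-DTB) probe, intensity after compound treatment relative to DMSO-treated cells.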

Chain of UniProt Q9H0D6 (Q9H0D6 whole entry, looked up): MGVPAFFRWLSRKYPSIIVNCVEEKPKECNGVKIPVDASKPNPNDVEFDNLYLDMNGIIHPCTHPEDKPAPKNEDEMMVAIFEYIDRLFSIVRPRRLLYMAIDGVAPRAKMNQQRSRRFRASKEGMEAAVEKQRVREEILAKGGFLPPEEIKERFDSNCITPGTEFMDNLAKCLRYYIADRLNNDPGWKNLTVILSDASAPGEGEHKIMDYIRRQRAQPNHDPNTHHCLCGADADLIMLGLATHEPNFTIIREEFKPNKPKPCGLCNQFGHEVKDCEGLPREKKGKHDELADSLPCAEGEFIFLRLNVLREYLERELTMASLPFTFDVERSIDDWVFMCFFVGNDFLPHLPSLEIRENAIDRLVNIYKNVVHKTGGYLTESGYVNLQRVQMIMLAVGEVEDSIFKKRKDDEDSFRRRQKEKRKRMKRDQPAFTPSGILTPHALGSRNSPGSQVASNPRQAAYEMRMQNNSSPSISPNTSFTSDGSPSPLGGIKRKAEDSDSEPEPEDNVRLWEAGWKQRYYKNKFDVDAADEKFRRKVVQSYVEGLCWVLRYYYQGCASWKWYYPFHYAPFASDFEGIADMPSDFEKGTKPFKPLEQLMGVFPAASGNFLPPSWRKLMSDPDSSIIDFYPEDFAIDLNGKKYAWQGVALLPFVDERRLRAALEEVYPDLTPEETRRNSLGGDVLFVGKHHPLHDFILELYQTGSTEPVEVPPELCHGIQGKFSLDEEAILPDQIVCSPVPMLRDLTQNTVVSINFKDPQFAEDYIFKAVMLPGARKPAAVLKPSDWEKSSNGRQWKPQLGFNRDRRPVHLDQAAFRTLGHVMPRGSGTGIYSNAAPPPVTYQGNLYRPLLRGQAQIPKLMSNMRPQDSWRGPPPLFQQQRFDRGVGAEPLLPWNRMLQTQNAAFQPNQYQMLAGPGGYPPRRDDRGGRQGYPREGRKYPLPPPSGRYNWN
Chain of UniProt Q8NBI6 (Q8NBI6 whole entry, looked up): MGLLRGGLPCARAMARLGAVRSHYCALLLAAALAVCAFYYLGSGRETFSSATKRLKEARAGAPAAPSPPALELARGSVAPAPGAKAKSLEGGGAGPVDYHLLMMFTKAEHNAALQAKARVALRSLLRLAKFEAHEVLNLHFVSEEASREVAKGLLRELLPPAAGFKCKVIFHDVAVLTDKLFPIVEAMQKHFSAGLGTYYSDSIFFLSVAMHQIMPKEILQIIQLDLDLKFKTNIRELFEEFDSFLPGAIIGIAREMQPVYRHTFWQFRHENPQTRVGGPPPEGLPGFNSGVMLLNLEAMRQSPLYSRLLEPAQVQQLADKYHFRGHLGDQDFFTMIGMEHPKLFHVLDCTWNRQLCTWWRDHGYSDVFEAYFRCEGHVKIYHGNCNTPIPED
Chain of UniProt P98170 (P98170 whole entry, looked up): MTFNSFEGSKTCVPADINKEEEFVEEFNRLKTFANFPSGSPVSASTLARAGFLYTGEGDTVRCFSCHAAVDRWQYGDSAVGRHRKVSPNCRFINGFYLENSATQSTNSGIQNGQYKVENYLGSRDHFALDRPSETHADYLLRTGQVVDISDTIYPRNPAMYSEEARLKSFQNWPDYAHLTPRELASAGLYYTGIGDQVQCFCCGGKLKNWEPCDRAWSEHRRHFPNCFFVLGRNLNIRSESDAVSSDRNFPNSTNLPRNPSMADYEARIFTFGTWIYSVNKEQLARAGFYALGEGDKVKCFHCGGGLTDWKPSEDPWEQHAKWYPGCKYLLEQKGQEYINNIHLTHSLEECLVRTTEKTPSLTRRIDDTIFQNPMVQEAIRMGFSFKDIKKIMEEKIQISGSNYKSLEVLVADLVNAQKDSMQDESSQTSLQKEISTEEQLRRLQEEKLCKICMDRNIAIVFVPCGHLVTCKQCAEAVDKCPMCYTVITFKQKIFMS
Chain of UniProt Q9Y4P8 (Q9Y4P8 whole entry, looked up): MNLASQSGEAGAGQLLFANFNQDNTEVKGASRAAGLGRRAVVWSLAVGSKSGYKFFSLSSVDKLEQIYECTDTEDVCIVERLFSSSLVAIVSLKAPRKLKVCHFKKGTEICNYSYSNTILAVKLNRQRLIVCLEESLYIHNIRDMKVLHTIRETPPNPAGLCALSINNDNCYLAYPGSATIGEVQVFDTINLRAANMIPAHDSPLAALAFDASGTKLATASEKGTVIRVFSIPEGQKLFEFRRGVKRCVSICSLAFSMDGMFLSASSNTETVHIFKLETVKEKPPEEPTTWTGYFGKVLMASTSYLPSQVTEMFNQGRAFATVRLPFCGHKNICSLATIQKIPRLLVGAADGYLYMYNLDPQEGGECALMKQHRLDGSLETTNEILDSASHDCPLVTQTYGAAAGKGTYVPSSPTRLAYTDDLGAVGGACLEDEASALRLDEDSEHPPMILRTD
Chain of UniProt Q7Z7L7 (Q7Z7L7 whole entry): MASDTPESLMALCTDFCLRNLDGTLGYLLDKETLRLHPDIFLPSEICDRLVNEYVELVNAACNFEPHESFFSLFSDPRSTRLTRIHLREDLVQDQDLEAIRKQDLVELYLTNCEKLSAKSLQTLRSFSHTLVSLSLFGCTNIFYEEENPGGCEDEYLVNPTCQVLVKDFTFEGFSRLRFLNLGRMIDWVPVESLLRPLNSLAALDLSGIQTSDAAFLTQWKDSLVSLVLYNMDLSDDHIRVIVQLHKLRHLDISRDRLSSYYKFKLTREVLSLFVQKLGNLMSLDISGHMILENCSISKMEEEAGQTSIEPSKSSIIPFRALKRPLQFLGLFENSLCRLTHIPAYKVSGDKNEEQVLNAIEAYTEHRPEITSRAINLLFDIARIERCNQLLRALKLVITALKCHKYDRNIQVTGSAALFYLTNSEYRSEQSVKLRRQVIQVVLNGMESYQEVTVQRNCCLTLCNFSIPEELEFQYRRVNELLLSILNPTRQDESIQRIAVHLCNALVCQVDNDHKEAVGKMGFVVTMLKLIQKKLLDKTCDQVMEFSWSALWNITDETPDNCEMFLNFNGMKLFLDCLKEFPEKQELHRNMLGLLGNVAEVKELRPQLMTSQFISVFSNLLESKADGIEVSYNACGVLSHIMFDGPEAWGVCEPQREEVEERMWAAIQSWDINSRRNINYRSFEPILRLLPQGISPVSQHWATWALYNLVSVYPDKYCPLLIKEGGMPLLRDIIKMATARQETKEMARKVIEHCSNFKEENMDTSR
Chain of UniProt Q9H8G1 (Q9H8G1 whole entry): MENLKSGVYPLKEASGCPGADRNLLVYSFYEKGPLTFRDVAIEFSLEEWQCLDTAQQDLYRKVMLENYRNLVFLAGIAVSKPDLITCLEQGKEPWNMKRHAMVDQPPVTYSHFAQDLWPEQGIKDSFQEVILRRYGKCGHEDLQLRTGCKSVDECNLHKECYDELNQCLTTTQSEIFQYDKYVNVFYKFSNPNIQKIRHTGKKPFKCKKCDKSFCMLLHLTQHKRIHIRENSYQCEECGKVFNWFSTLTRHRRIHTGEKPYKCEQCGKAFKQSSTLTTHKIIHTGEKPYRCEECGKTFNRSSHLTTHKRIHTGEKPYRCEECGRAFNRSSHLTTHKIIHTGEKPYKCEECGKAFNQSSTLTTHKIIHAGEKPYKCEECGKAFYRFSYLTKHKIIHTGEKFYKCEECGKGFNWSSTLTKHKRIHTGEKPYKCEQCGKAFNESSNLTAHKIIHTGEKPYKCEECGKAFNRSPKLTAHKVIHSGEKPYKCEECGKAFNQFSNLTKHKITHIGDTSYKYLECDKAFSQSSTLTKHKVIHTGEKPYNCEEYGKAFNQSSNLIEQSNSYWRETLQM
Chain of UniProt Q6DD87 (Q6DD87 whole entry, looked up): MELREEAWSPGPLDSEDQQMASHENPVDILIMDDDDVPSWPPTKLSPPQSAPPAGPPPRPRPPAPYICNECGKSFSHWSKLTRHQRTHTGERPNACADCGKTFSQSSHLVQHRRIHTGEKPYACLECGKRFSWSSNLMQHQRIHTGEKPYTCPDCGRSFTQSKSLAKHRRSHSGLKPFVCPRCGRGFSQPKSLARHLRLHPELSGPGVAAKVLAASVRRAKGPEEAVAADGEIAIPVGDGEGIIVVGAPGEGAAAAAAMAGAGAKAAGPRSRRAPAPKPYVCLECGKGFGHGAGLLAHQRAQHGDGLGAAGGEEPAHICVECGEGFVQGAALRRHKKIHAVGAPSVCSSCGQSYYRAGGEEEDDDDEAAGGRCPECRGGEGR
Chain of UniProt Q96ME7 (Q96ME7 whole entry, looked up): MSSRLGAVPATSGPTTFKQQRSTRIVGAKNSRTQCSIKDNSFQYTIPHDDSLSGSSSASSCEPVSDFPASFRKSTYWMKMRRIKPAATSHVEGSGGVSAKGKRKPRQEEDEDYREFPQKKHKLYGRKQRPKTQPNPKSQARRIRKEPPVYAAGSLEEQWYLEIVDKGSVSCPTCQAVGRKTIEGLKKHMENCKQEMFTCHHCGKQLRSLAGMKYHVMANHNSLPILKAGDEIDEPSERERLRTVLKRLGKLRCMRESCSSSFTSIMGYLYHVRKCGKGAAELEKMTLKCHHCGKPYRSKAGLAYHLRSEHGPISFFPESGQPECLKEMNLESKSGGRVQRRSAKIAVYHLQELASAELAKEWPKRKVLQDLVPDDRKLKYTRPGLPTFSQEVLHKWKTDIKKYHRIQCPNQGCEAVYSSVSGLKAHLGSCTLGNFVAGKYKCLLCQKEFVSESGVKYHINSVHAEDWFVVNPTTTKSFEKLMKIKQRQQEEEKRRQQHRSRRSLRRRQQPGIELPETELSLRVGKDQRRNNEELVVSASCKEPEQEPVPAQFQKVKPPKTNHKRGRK
Chain of UniProt Q9H6Y2 (Q9H6Y2 whole entry, looked up): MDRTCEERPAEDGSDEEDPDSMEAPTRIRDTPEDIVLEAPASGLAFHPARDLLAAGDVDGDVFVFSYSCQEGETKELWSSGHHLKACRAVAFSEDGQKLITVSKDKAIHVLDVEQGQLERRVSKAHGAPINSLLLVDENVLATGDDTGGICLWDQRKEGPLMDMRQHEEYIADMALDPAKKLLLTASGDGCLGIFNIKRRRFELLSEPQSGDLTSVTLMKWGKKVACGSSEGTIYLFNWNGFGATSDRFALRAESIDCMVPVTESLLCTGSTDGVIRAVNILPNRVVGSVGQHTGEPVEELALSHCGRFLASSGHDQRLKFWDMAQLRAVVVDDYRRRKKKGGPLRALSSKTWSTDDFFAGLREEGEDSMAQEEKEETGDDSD

Consider “ZNF76_P36508_342_HHVVHTHCK (UniProt P36508)”, for which the “probe-labelled cysteine peptide fold change” value was -0.115 (10 µM) and -0.0476 (50 µM).

Take “WDR41_Q9HAD4_291_SNDISIHHFTCDEENVFAAVGR (UniProt Q9HAD4)”: the “probe-labelled cysteine peptide fold change” value (10 µM) was 0.135 and the “probe-labelled cysteine peptide fold change” value (50 µM) amounted to 0.418.

Regarding “ZNF579_Q8NAF0_77_LSHSGLRPHACPLCPK (UniProt Q8NAF0)”, the “probe-labelled cysteine peptide fold change” value is 0.112 (10 µM) and -0.0195 (50 µM).

In the case of “XXYLT1_Q8NBI6_386_IYHGNCNTPIPED (UniProt Q8NBI6)”, the “probe-labelled cysteine peptide fold change” value (10 µM) is -0.00561 and the “probe-labelled cysteine peptide fold change” value (50 µM) is -0.0309.

In the case of “ZNF280C_Q8ND82_388_ICELSFETEHILLQHMK (UniProt Q8ND82)”, the “probe-labelled cysteine peptide fold change” value stood at 0.00547 (10 µM) and 0.0405 (50 µM).

As for “YWHAZ_P63104_94_DICNDVLSLLEK (UniProt P63104)”, the “probe-labelled cysteine peptide fold change” value was found to be 0.233 (10 µM) and 0.309 (50 µM).

In the case of “ZRANB2_O95218_20_CGNVNFAR (UniProt O95218)”, the “probe-labelled cysteine peptide fold change” value was -0.0495 (10 µM) and -0.314 (50 µM).

For “ZC3HAV1_Q7Z2W4_7_ADPEVCCFITK (UniProt Q7Z2W4)”, the “probe-labelled cysteine peptide fold change” value (10 µM) is 0.158 and the “probe-labelled cysteine peptide fold change” value (50 µM) was determined as 0.175.

On to “ZNF691_Q5VV52_176_CQESFR (UniProt Q5VV52)”, for which the “probe-labelled cysteine peptide fold change” value was -0.0275 (10 µM) and -0.0396 (50 µM).

For the target “XRN2_Q9H0D6_715_HHPLHDFILELYQTGSTEPVEVPPELCHGIQGK (UniProt Q9H0D6)”, the “probe-labelled cysteine peptide fold change” value (10 µM) is -0.0366 and the “probe-labelled cysteine peptide fold change” value (50 µM) turned out to be 0.0175.

As for “WDFY4_Q6ZS81_2226_TEDFVSCIENYR (UniProt Q6ZS81)”, the “probe-labelled cysteine peptide fold change” value is, setting by setting: (10 µM) -0.17; (50 µM) -0.159.

As to “WDR5_P61964_205_IWDTASGQCLK (UniProt P61964)”, the “probe-labelled cysteine peptide fold change” value runs as follows: (10 µM) 0.16; (50 µM) 0.0228.

Regarding “WASHC5_Q12768_385_WLMLHTADSACDPNNKR (UniProt Q12768)”, the “probe-labelled cysteine peptide fold change” value was -2.11 (10 µM) and -2.63 (50 µM).

On to “ZNF430_Q9H8G1_138_CGHEDLQLR (UniProt Q9H8G1)”, for which the “probe-labelled cysteine peptide fold change” value is -0.195 (10 µM) and -0.412 (50 µM).

Turning to “WDR77_Q9BQA1_186_DSVFLSCSEDNR (UniProt Q9BQA1)”, the “probe-labelled cysteine peptide fold change” value runs as follows: (10 µM) 0.136; (50 µM) 0.227.

Turning to “ZNF483_Q8TF39_392_IHLGDRSQKCSK (UniProt Q8TF39)”, the “probe-labelled cysteine peptide fold change” value reads like this: (10 µM) -0.0771; (50 µM) -0.64.

Turning to “WDR77_Q9BQA1_172_AHAAQVTCVAASPHK (UniProt Q9BQA1)”, the “probe-labelled cysteine peptide fold change” value came to 0.0618 (10 µM) and 0.254 (50 µM).

As to “ZC3HAV1_Q7Z2W4_168_QQICNQQPPCSR (UniProt Q7Z2W4)”, the “probe-labelled cysteine peptide fold change” value (10 µM) amounted to 0.0782 and the “probe-labelled cysteine peptide fold change” value (50 µM) was -0.158.

With “ZNF76_P36508_292_THTGERPYTCPEPHCGR (UniProt P36508)”, the “probe-labelled cysteine peptide fold change” value (10 µM) stood at 0.0197 and the “probe-labelled cysteine peptide fold change” value (50 µM) was -0.0549.

For “ZNF189_O75820_262_CSDCGK<|>ZSCAN22_P52741_466_CSDCGK<|>ZNF16_Q09FC8_435_CSDCGK<|>ZNF81_Q2M218_640_CSDCGK<|>ZNF134_Q5JVG2_290_CSDCGK<|>ZNF415_Q8N8J6_574_CSDCGK (UniProt Q8N8J6+Q5JVG2+Q2M218+Q09FC8+P52741+O75820)”, the “probe-labelled cysteine peptide fold change” value by setting is: (10 µM) 0.0389; (50 µM) 0.142.

“ZBTB7A_O95365_490_DGCNGVPSR (UniProt O95365)”: the “probe-labelled cysteine peptide fold change” value is, setting by setting: (10 µM) 0.000157; (50 µM) -0.0775.

With “YY1AP1_Q9H869_689_AHMNVDIACAVADGENAFQGLEPK (UniProt Q9H869)”, the “probe-labelled cysteine peptide fold change” value (10 µM) was -0.0161 and the “probe-labelled cysteine peptide fold change” value (50 µM) was found to be 0.141.

Consider “ZNF787_Q6DD87_350_IHAVGAPSVCSSCGQSYYR (UniProt Q6DD87)”, for which the “probe-labelled cysteine peptide fold change” value is -0.238 (10 µM) and -0.311 (50 µM).

For “YY1_P25490_390_IHTGDRPYVCPFDGCNK (UniProt P25490)”, the “probe-labelled cysteine peptide fold change” value (10 µM) was found to be 0.136 and the “probe-labelled cysteine peptide fold change” value (50 µM) came out at 0.715.

As to “YTHDC2_Q9H6S0_788_LLAPVNCPIADFLMK (UniProt Q9H6S0)”, the “probe-labelled cysteine peptide fold change” value is, setting by setting: (10 µM) -0.0326; (50 µM) -0.072.

Consider “ZC3H12A_Q5D1E8_374_RPSPSSQSSSLLTESEQCSLDGK (UniProt Q5D1E8)”, for which the “probe-labelled cysteine peptide fold change” value is -0.349 (10 µM) and -0.484 (50 µM).

Consider “ZMYM4_Q5VZL5_1499_SCVPNSPMWYSTFPIDPGTLDTMLTR (UniProt Q5VZL5)”, for which the “probe-labelled cysteine peptide fold change” value (10 µM) is -0.668 and the “probe-labelled cysteine peptide fold change” value (50 µM) is -0.33.

As for “ZNF638_Q14966_688_EQSLHYGSVLLITELPEDGCTEEDVR (UniProt Q14966)”, the “probe-labelled cysteine peptide fold change” value came to 0.0192 (10 µM) and 0.11 (50 µM).

In the case of “ZFYVE19_Q96K21_435_CAGCDGDLFCAR (UniProt Q96K21)”, the “probe-labelled cysteine peptide fold change” value is, setting by setting: (10 µM) 0.0027; (50 µM) -0.124.

As to “WIPI2_Q9Y4P8_430_LAYTDDLGAVGGACLEDEASALRLDEDSEHPPMILR (UniProt Q9Y4P8)”, the “probe-labelled cysteine peptide fold change” value was -0.352 (10 µM) and -0.0492 (50 µM).

Turning to “ZNF451_Q9Y4E5_476_TWFCECNQR (UniProt Q9Y4E5)”, the “probe-labelled cysteine peptide fold change” value runs as follows: (10 µM) 0.0139; (50 µM) 0.0709.

Regarding “ZNF512_Q96ME7_540_NNEELVVSASCK (UniProt Q96ME7)”, the “probe-labelled cysteine peptide fold change” value runs as follows: (10 µM) 0.0455; (50 µM) 0.0373.

With “XIAP_P98170_213_NWEPCDR (UniProt P98170)”, the “probe-labelled cysteine peptide fold change” value reads like this: (10 µM) -0.0911; (50 µM) -0.654.

In the case of “WDR55_Q9H6Y2_5_TCEERPAEDGSDEEDPDSMEAPTR (UniProt Q9H6Y2)”, the “probe-labelled cysteine peptide fold change” value runs as follows: (10 µM) -0.668; (50 µM) -1.19.

For “ZCCHC3_Q9NUD5_385_GHAFAQCPK (UniProt Q9NUD5)”, the “probe-labelled cysteine peptide fold change” value (10 µM) was 0.0381 and the “probe-labelled cysteine peptide fold change” value (50 µM) is -0.0115.

As to “ZER1_Q7Z7L7_337_RPLQFLGLFENSLCR (UniProt Q7Z7L7)”, the “probe-labelled cysteine peptide fold change” value was -0.124 (10 µM) and -0.0583 (50 µM).

The values above are taken from the supplement of paper PMC12067093, “Discovery and optimisation of a covalent ligand for TRIM25 and its application to targeted protein ubiquitination” (Chemical Science, 2025).
